# PubChem BioAssay AID411 (National Center for Advancing Translational Sciences (NCATS), 2006)
# Hit rate of the full screen: of about 72,000 compounds, about 1,600 (2.2%) were called active. A call without a number means that no potency is given here. Only a selection was taken, and actives are over-represented in it overall. Values without a mark were called inactive. Calls come from the whole dose curve; as a rule, active = well fitted inhibition curve with a large enough effect; inconclusive = small, poorly fitted or top-dose-only effect; inactive = flat fitted curve, though single readings scatter.
# Biological target: Luciferin 4-monooxygenase (Photinus pyralis) (UniProt P08659)
# Assay: qHTS Assay for Inhibitors of Firefly Luciferase; note: nearly all actives have a fitted effect of over 40% in size
# Settings: purified firefly luciferase, luminescence, 8 min; series mostly up to 57.1 µM
# Experimental: To aid in the interpretation of high-throughput screening (HTS) results derived from luciferase-based assays, we used quantitative HTS, an approach that defines the concentration-response behavior of each library sample, to profile the ATP-dependent luciferase from Photinus pyralis against more than 72 000 samples. Luciferase (PKLight, Cambrex Corporation) was assayed for its ability to generate light using ATP and luciferin as substrates. The ATP concentration in the assay (10 uM) was within the linear range of enzyme activity for the assay conditions used. See following reference for further details: [1] Auld DS, Southall NT, Jadhav A, Johnson RL, Diller DJ, Simeonov A, Austin CP, Inglese J. Characterization of chemical libraries for luciferase inhibitory activity. J Med Chem. 2008 Apr 24;51(8):2372-86. Auld DS, Zhang YQ, Southall NT, Rai G, Landsman M, Maclure J, Langevin D, Thomas CJ, Austin CP, Inglese J. A Basis for Reduced Chemical Library Inhibition of Firefly Luciferase Obtained from Directed Evolution. J. Med. Chem., 2009, 52 (5), pp 1450#1458 [3] Auld DS, Thorne N, Nguyen DT, Inglese J. A specific mechanism for nonspecific activation in reporter-gene assays. ACS Chem Biol. 2008 Aug 15;3(8):463-70. Auld DS, Thorne N, Maguire WF, Inglese J. Mechanism of PTC124 activity in cell-based luciferase assays of nonsense codon suppression. Proc Natl Acad Sci U S A. 2009 Mar 3;106(9):3585-90. Inglese J, Auld DS, Jadhav A, Johnson RL, Simeonov A, Yasgar A, Zheng W, Austin CP. Quantitative high-throughput screening: a titration-based approach that efficiently identifies biological activities in large chemical libraries. Proc Natl Acad Sci U S A. 2006 Aug 1;103(31):11473-8.
# Four uL of substrate mix (final concentration, 50 mM imidazole pH 7.2, 50 mM KCl, 7 mM MgCl2, 10 uM ATP, 0.01% Tween 20, 0.05% BSA) was dispensed into white 1536 well plates. Twenty-three nL of compound was delivered by a pin tool and 2 uL of luciferase detector mix (PKLight, Cambrex) was added. Following 8-minute incubation at ambient temperature, luminescence was measured by a ViewLux (Perkin Elmer) at 5 seconds exposure/plate.
# Potency is the fitted concentration of half-maximal effect.
# Sequence of Luciferin 4-monooxygenase (Photinus pyralis) (P08659 whole entry, looked up): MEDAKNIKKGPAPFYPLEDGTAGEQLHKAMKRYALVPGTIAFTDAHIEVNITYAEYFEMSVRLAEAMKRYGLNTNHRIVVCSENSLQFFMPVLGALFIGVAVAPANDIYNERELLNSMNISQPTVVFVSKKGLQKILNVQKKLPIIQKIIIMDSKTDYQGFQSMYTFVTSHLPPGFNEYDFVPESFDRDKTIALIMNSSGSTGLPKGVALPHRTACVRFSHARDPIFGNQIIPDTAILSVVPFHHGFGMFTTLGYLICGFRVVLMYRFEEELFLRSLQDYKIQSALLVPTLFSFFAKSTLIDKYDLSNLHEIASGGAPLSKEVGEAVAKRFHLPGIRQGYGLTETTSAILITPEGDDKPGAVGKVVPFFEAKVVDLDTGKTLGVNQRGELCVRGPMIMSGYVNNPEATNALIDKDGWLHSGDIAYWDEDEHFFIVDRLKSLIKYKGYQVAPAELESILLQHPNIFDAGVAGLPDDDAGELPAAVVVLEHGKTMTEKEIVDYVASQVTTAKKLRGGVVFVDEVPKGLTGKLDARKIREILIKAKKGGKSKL
Compound,Potency,"activity change, negative = inhibition"
Cc1cc(NC(=O)c2cc(-c3cccs3)on2)nn1Cc1ccc(Cl)cc1,inactive,
CCOc1ccc(C(=O)Nc2ccncc2)cc1,inactive,
O=C1C=C(NCCNc2c(F)c(F)c(CO)c(F)c2F)CCC1,inactive,
CCN(CC)C(=O)CCC(=O)Nc1ccc(C(=O)OC)cc1,inactive,
Oc1ccc(-c2csc(Nc3cccnc3)n2)cc1,inactive,
COc1ccc(NC(=O)c2c(C)oc3c2CCCC3)cc1,inactive,
Cc1nc2cnc(Nc3ccccc3)nc2n(Cc2ccc(F)cc2)c1=O,,-0.327% [at 11.4 µM]
O=C(Nc1cnccn1)c1cccnc1,inactive,
O=C(Nc1cccnc1)c1ccc2c(c1)OCO2,inactive,
COC(=O)c1ccc(NCC(=O)c2ccccc2)cc1,7.94 µM (active),
CCCCOc1ccc(-c2ncc(C(=O)OCC)c(N)n2)cc1,inactive,
Cc1nc2ccccc2c(=O)n1CCCn1ccnc1,inactive,
Clc1ccc(Nc2nc(-c3cccs3)cs2)nc1,inactive,
COc1cccc(-c2nc3cc(C)ccc3o2)c1,3.98 µM (active),
CN=C1SC(C(=O)O)CC(=O)N1C (configuration not stated),inactive,
CN(c1ccc(C(=O)NCCC2=CCCCC2)cc1)S(C)(=O)=O,inactive,
Cc1cc(C)c2c(n1)nn1c(N3CCOCC3)cc(C)nc21,inactive,
CC(=O)N1CCN(C(=O)c2cccc(S(=O)(=O)Nc3ccc(C)cc3)c2)CC1,inactive,
Fc1ccc2nc(N3CCCCC3)sc2c1,25.1 µM (active),
COc1ccc(OC)c(C(=O)CSc2nnc(-c3cccs3)o2)c1,inactive,
COc1ccc(OCC(=O)N2CCN(C(=O)COc3ccccc3)CC2)cc1,inactive,
CCn1nnc(NC(=O)c2c(OC)cccc2OC)n1,inactive,
CN(C(=O)c1ccccn1)c1nnc(-c2ccccn2)s1,10 µM (active),

Compound,Potency,"activity change, negative = inhibition"
CCN(CC)S(=O)(=O)c1cc(C(=O)Nc2ccccn2)ccc1C,15.8 µM (active),
O=C(CSc1nc2c(cnn2-c2ccc(F)cc2)c(=O)[nH]1)N1CCCCCC1,inactive,
Cc1ccnc(N2C(=O)c3ccccc3C2Nc2ccc3c(c2)OCCO3)c1 (configuration not stated),inactive,
Cc1nn2c3cc(N4CCOCC4)ccc3nc2c2ccccc12,2 µM (active),
O=C(NCc1cn2ccsc2n1)Nc1cccc(Cl)c1,inactive,
Cn1c(=O)n(C)c2cc(C(=O)Nc3ccc4c(c3)OCO4)ccc21,inactive,
Cn1c(-c2ccco2)nc2cc3ccccc3cc21,0.501 µM (active),
Cc1ccc(Cn2ccc(NC(=O)c3cc(C(C)C)on3)n2)cc1,inactive,
O=C(NCc1cn2ccsc2n1)Nc1ccc(Cl)cc1,inactive,
O=S(=O)(NCCNS(=O)(=O)c1ccccc1)c1ccccc1,inactive,
CC(=O)N1CCC2(CCCN(Cc3ccc(C#N)cc3)C2)CC1,,0.0675% [at 11.4 µM]
Cc1ccc(S(=O)(=O)NCc2cn3ccsc3n2)c(C)c1,inactive,
CN1CCC2(CC1)CCN(S(=O)(=O)c1ccccc1)CC2,,1.62% [at 11.4 µM]
CCNC(=O)CCc1nc(-c2ccc(C(C)(C)C)cc2)no1,5.01 µM (active),
CN(C(=O)c1ccno1)c1nnc(-c2cccnc2)s1,inactive,
CCc1ccccc1N(CC(=O)N1CCN(c2ccccc2F)CC1)S(C)(=O)=O,inactive,
Cc1nc2ccc(NC(=O)N3CCC(c4ccccc4)C3)cc2nc1C (configuration not stated),inactive,
CCOC(=O)Cc1csc(NC(=O)C(C)(C)C)n1,inactive,
Cc1nnc(SCc2ccc(C(=O)c3ccc(Cl)cc3)o2)n1-c1ccccc1,12.6 µM (active),
O=C(O)CS(=O)c1ccc2c3c(cccc13)C(=O)c1ccccc1-2 (configuration not stated),,-1.48% [at 11.4 µM]
CCOC(=O)c1cc(-c2nnc(-c3cc(OC)c(OC)c(OC)c3)o2)c(C)nc1C,inactive,
O=S(=O)(c1ccc(Sc2nnc3ccccn23)nc1)N1CCOCC1,inactive,
CS(=O)(=O)N1CCC2(CC1)CN(Cc1cc(C(F)(F)F)cc(C(F)(F)F)c1)C2,,-0.965% [at 11.4 µM]

Compound,Potency,"activity change, negative = inhibition"
CCOc1ccc2nc(N3CCCN(C(=O)Nc4ccccc4C)CC3)c(C#N)cc2c1,inactive,
Cn1c(CNC(=O)C(C)(C)C)nc2ccccc21,inactive,
CCOC(=O)NCc1ccc2c(c1)OCO2,inactive,
O=c1c2c(nc3n1CCCCC3)sc1c(O)cccc12,15.8 µM (active),
O=C(OCCO)c1cc(Cl)c(C(=O)OCCO)cc1Cl,inactive,
CCOc1ccc(NCCC(=O)c2ccc3c(c2)OCO3)cc1,inactive,
Cc1ccc(C(=O)CSc2nc3ccccc3c(=O)n2N)o1,inactive,
COc1ccc(N2CCN(C(=O)CSc3nc4cc(OC)c(OC)cc4cc3C#N)CC2)cc1,inactive,
CCOC(=O)Cc1csc(NC(=O)Nc2ccccc2)n1,12.6 µM (active),
CCCC(=O)Nc1cccc(-c2cn3ccsc3n2)c1,15.8 µM (active),
Cc1ccc(-c2noc(CCC(N)=O)n2)cc1,inactive,
CCOC(=O)c1c(C)[nH]c(C(=O)COc2ccc3c(c2)OCO3)c1C,inactive,
Cc1nn2c3ccccc3nc2n(C)c1=O,inactive,
N#CC1=C(N)Oc2cc(O)ccc2C1C1CCCCC1 (configuration not stated),inactive,
Cc1cc(C(=O)COC(=O)CCCN2C(=O)c3ccccc3C2=O)c(C)n1C,inactive,
Cc1nc(-c2ccc(NC(=O)c3cccs3)cc2)cs1,1.26 µM (active),
CCOc1ccc(NC(=O)CSc2nc3c(c(=O)n2-c2ccccc2OC)SCC3)cc1,inactive,
CCC(=O)Nc1cccc(NC(=O)c2cccnc2)c1,inactive,
NC(=O)c1ccccc1NC(=O)c1ccccc1F,inactive,
COc1cc(OC)c(C(=O)Nc2ccc(N(C)C)cc2)cc1OC,15.8 µM (active),
CCCOC(=O)C1=C(C)NC2=C(C(=O)C(C(=O)OC)C(C)C2)C1c1ccc(N(C)C)cc1 (configuration not stated),inactive,
CCN(CC)S(=O)(=O)c1cccc(C(=O)Nc2ccccc2)c1,inactive,
COc1cc(OC)c(C(=O)NC2CCCCCC2)cc1OC,inactive,

Compound,Potency,"activity change, negative = inhibition"
Cc1nn(-c2ccccc2)c2sc(C(=O)N(Cc3ccco3)C(C)C(=O)NC(C)(C)C)cc12 (configuration not stated),inactive,
C/C(=C\C(=O)c1ccccc1)Nc1cccc(O)c1,7.94 µM (active),
N#Cc1c2c(c(-c3ccccc3)[nH]c1=O)CCCC2,inactive,
CCOC(=O)C1CCCCN1Cc1ccc(OC)c(OC)c1OC (configuration not stated),inactive,
COc1ccc(OC)c(N=Cc2c(O)[nH]c3ccccc23)c1,inactive,
CCOC(=O)CSc1nnc(-c2cccc(Br)c2)o1,inactive,
C[C@H](CCC(=O)NCC(=O)O)[C@H]1CC[C@H]2[C@H]3[C@@H](C[C@@H](O)[C@]12C)[C@]1(C)CC[C@H](O)C[C@@H]1C[C@@H]3O,inactive,
CCOC(=O)CCc1c(C)c2ccc(OCc3nn[nH]n3)c(C)c2oc1=O,inactive,
CC(=O)c1c(C)[nH]c(C(=O)NCCCN2CCCC2)c1C,inactive,
COC(=O)COc1ccc2oc(=O)cc(C)c2c1,inactive,
c1ccc(-n2ncc3c(N4CCCC4)ncnc32)cc1,5.01 µM (active),
O=c1c(-c2ccc(F)cc2)nc2cncnc2n1-c1ccccc1,,0.918% [at 11.4 µM]
CCOc1cccc(C(=O)Nc2cccnc2)c1,inactive,
COCCNc1ncnc2ccc(-c3cccnc3)cc12,,-1.48% [at 2.29 µM]
COc1ccc(OCc2cccc(C(=O)N3CCCC3)c2)cc1,25.1 µM (active),
COc1ccc(-c2nnc(SCC(=O)c3cccs3)o2)c(OC)c1,12.6 µM (active),
CCOC(=O)CSc1nnc(-c2ccncc2)o1,inactive,
FC(F)Oc1ccccc1C1CC(c2ccc(Br)s2)Nc2ncnn21 (configuration not stated),inactive,
COc1ccc(Oc2ncc3nc(-c4ccc(F)cc4)c(=O)n(C)c3n2)cc1,,0.178% [at 11.4 µM]
O=C(c1cc(-c2cccc(O)c2)on1)N1CCc2ccccc2C1,inactive,
O=C(c1csnn1)N1CCC[C@@]2(CCN(c3cccc(-c4ccccc4)c3)C2)C1,,0.28% [at 11.4 µM]
CCOC(=O)Cc1csc(NC(=O)CSc2nc(C)cc(=O)[nH]2)n1,inactive,
CC(=NCC1CCCO1)c1c(O)[nH]c(=O)[nH]c1=O (configuration not stated),inactive,

Compound,Potency,"activity change, negative = inhibition"
N#CCCN(CCC#N)c1nnc(-c2ccccc2)s1,inactive,
CCOC(=O)N1CCC(NC(=O)c2ccc3nc(N4CCOCC4)sc3c2)CC1,inactive,
c1ccc(Nc2nc(-c3ccncc3)cs2)nc1,7.94 µM (active),
N#CC1=C(N)C(C#N)(C#N)[C@H](c2ccsc2)[C@H]2COCC=C12,inactive,
COc1ccc2occ(C(=O)c3ccc(N=C(C)N(C)C)cc3)c2c1,inactive,
Cc1cc(=O)oc(C)c1C(=O)Nc1cnc2ccccc2c1,inactive,
Nc1ccc(-c2nnc(-c3ccc(-c4ccccc4)cc3)o2)cc1,inactive,
Brc1cccc(-c2nnc3n2CCC3)c1,inactive,
Cc1nc2ccccc2c2oc(C(=O)NCC3CCCO3)cc12 (configuration not stated),inactive,
CC(C)c1nc(-c2ccccn2)no1,inactive,
CNC(=O)c1ccc2nc(NC(C)=O)sc2c1,inactive,
C=CCn1c(C)cc(C(=O)CN2C(=O)c3ccccc3C2=O)c1C,3.98 µM (active),
CCOC(=O)CCC(=O)OCC(=O)NC(C)C1CC2CCC1C2 (configuration not stated),inactive,
COC(=O)C1C(=O)c2c([nH]c(C(=O)OCCSC)c2C)CC1C (configuration not stated),7.94 µM (active),
OCCCNCc1ccccn1,,3.67% [at 11.4 µM]
CCc1ccc(-c2nnn(Cc3nn[nH]n3)n2)cc1,inactive,
CC(=O)c1c(C)n(-c2ccc(N(C)C)cc2)c2ccc(OCC(N)=O)cc12,inactive,
C#CC(C)(C)NC(=O)CSc1nc2c(c(=O)n(C)c(=O)n2C)n1CCCC,inactive,
Cc1nnc(SCC(=O)N2CCc3ccccc32)n1-c1ccccc1,inactive,
COc1ccccc1OCCOc1ccc(/C=N/n2cnnc2)cc1,inactive,
